These results are taken from PubChem BioAssay (NCATS).

The target of test [1] is Ferritin light chain (Equus caballus) (UniProt P02791). As to the kind of experiment: qHTS Validation Assay for Identification of Novel General Anesthetics (AID 2323). Also: series mostly up to about 77 µM. In a few lines: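 Competitive displacement of the profluorescent anesthetic 1-AMA (50% saturated, PBS) from 10 uM apoferritin, 10 min, room temperature. Activity is normalized 380/535 nm fluorescence; concentration-response fitted with a four-parameter Hill equation.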

The nature of test [2]: High Content Imaging Cell-Based qHTS for Inhibitors of the mTORC1 Signaling Pathway in MEF (Tsc2-/-, p53-/-) Cells (AID 2666).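 Also: percent of cells scored positive for phospho-rpS6 Ser235/236 immunostaining by imaging.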 In a few lines: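 MEF Tsc2-/- p53-/- (empty vector), DMEM/10% FBS; cpd 24 h 37 °C; PFA fix, Alexa-488 p-rpS6 S235/236 Ab, Hoechst; imaged; rapamycin-defined inhibition; % positive cells/well.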
Test [3] can be described thus: High Content Imaging Cell-Based qHTS for Inhibitors of the mTORC1 Signaling Pathway in MEF Cells (AID 2667). Also: potency is read from the fitted curve at half-maximal effect. In a few lines:
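Read-out is the share of phospho-rpS6-positive cells per well, from Hoechst-normalized Alexa-488 Ser235/236 staining imaged on IN Cell. Cells: WT Tsc2-expressing Tsc2-/-, p53-/- MEFs exposed to compound for 24 hrs.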
In general terms: Quantitative high-throughput screening tests each substance at several concentrations.

A short description of test [4]: Cytometry Cell-Based qHTS for Inhibitors of the mTORC1 Signaling Pathway in MEF cells (AID 2668). Also: potency is read from the fitted curve at half-maximal effect. An outline of the steps: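 Phospho-rpS6 (Ser235/236) immunofluorescence over PI signal, scored as % positive cells using thresholds from 7.5 nM rapamycin and DMSO wells, after 24 h compound exposure of WT-Tsc2-rescued Tsc2-/-, p53-/- MEFs. PI cell count recorded for viability.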

Test [5] concerns the target Ubiquitin carboxyl-terminal hydrolase 2 (Homo sapiens) (UniProt O75604). Put plainly: qHTS Validation Assay for Inhibitors of Ubiquitin-specific Protease USP2a Using CHOP2 as the Reporter (AID 463106). In a few lines: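 Fluorescence read-out at Ex 485nm/Em 531nm after 60min RT, following addition of 25nM Ub-CHOP2 plus 25nM reporter substrate to USP2 core (10nM) pretreated 30min with compound. Data normalized to NEM full inhibition; concentration-response curves fitted.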

Test [6] concerns the target Beta-2 adrenergic receptor (Homo sapiens) (UniProt P07550). As to the kind of experiment: qHTS validation assay of beta-arrestin-biased ligands of beta2-adrenergic receptor (AID 485366). An outline of the steps: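 Agonist activity is measured as luciferase luminescence downstream of beta-arrestin recruitment to recombinant beta2-AR in Tango cells. Exposure lasts 18 hr at 37 degrees C, and curves are categorized by r2, response size and activity.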

The target of test [7] is Thioredoxin reductase 1, cytoplasmic (Rattus norvegicus) (UniProt O89049). As to the kind of experiment: qHTS Assay for Substrates of Mammalian Selenoprotein Thioredoxin Reductase 1 (TrxR1) (AID 488772).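 Also: series mostly up to about 57 µM; a drop in NADPH fluorescence below the no-compound background marks a TrxR1 substrate.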 An outline of the steps:
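In this dual-purpose format, potential substrates are identified from the first fluorescence read after selenite addition, not from the 8-minute delta. Rat enzyme is preincubated with NADPH and then with compound at ~22 deg C.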

Test [8] has the same target. Put plainly: qHTS Assay for Inhibitors of Mammalian Selenoprotein Thioredoxin Reductase 1 (TrxR1) (AID 488773).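 Also: drop in NADPH fluorescence over an 8 min run after selenite addition; series mostly up to about 57 µM; nearly all actives have a fitted effect of over 40% in size.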 Conditions: Potency: inhibition. An outline of the steps:
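Inhibition is scored from the loss of NADPH fluorescence between first and last reads of an 8-min kinetic run. Selenite (400 uM) was the substrate, added after 15 min compound preincubation at room temperature.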

For test [9], the target named is Flap endonuclease 1 (Homo sapiens) (UniProt P39748). Put plainly: qHTS Validation Assay for the Inhibitors of Human Flap endonuclease 1 (FEN1) (AID 488816). Also: potency is read from the fitted curve at half-maximal effect. An outline of the steps: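 Enzyme reagent 10 nM; cpds pinned; 15 min RT preinc.; substrate 50 nM final; reads t=0 and 15 min; no-enzyme buffer wells as neg. control; normalized data, 4-parameter Hill fit.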
Test [10] in a line: Cytometric Cell-Based qHTS for Inhibitors of the mTORC1 Signaling Pathway in MEF (Tsc2-/-, p53-/-) Cells (AID 2660).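 Also: Tsc2 and p53 null MEFs carrying empty vector with compound for 24 h; percent of cells above a phospho-rpS6 to PI ratio cutoff in each well; series mostly up to about 38 µM.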 In a few lines: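 Readout: Alexa-488 phospho-rpS6 (Ser235/236) intensity divided by PI intensity, thresholded against 7.5 nM rapamycin wells and reported as % positive cells. PI cell count served as the viability measure. Compound exposure was 24 hrs at 37 degree Celsius.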

Test [11] in a line: Validation screen for small molecules that induce DNA re-replication in MCF 10A normal breast cells (AID 463097). Also: nearly all actives have a fitted effect of over 60% in size. An outline of the steps: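 Read-out is Hoechst total nuclear intensity by fluorescence scanning imager, flagging increased high-DNA-content nuclei. Compounds were incubated with MCF 10A cells for 48 hr (37 C, 5% CO2) before 40 min staining.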
Test [12] has as its target Tumor susceptibility gene 101 protein (Homo sapiens) (UniProt Q99816). Put plainly: qHTS Validation Assay for Iinhibitors of HIV-1 Budding by Blocking the Interaction of PTAP/TSG101 (AID 485342; calls by dose curve). In a few lines: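 Fluorescence polarization of 50 nM FITC-PTAP peptide bound to 10 uM Tsg101 binding domain was read after 20 min room-temperature incubation with compounds, in 10 mM HEPES pH 7.5, 0.15 M NaCl, 0.01% Tween 20.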

Test [13] in a line: qHTS Validation Assay to Find Inhibitors of Chronic Active B-Cell Receptor Signaling (AID 485345; active = well fitted curve in the direction sought with a large enough effect in the main read-out, with a control signal flat, not every such curve was filed as active; also: potency is read from the fitted curve at half-maximal effect). In a few lines: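 TMD8 ABC-DLBCL cells stably carrying doxycycline-inducible IkappaBalpha–green luciferase fusion plus unfused red luciferase; compounds 46 uM to 3 nM, 4 h at 37C with doxycycline. Corrected green/red luminescence ratio normalized to 10 uM MG-132 and basal cell wells; curves fitted.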

For test [14], the target named is ATP-dependent 6-phosphofructokinase (Trypanosoma brucei brucei) (UniProt O15648). As to the kind of experiment: qHTS Validation Assay to Find Inhibitors of T. brucei phosphofructokinase (AID 485368). Particulars: outcome: dose series up to 57.5 µM. In a few lines:
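Inhibition derived from concentration-response curves of luminescence, ranked by r2, response size and curve class; the underlying reaction used 1.25 nM PFK, 0.1 mM ATP and 0.5 mM F6P, 45 min, room temperature.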

Test [15] concerns the target M-phase phosphoprotein 8 (Homo sapiens) (UniProt Q99549). Put plainly: qHTS Validation Assay for Inhibitors for MPP8 Chromodomain Interactions with Methylated Histone Tails (AID 488949). Also: nearly all actives have a fitted effect of over 55% in size. Also: potency is read from the fitted curve at half-maximal effect. An outline of the steps:
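AlphaScreen proximity signal from streptavidin donor and Ni-chelate acceptor beads (10 ug/mL each) reported binding of MPP8 to trimethyl-K9 H3(1-18) peptide, both at 50 nM. The complex formed 30 min before a 30 min compound exposure at room temperature, in PBS pH 7.4.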

Test [16] deals with DNA polymerase III PolC-type (Bacillus subtilis (strain 168)) (UniProt P13267). Put plainly: qHTS Validation Assay for the Inhibitors of DNA Replication in Gram-Positive Bacteria (AID 485295).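 Also: reconstituted holoenzyme with PolC plus beta clamp SSB and primase; PicoGreen fluorescence of double-stranded DNA made on primed circular M13 template; series mostly up to about 57 µM.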 In a few lines: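 Double-stranded DNA product detected by PicoGreen fluorescence after EDTA quench. Compound incubated with B. subtilis holoenzyme (PolC, beta subunit, SSB, primase) before substrate addition; primed replication of M13Gori with dNTPs and NTPs at room temperature; DMSO defines 0% inhibition.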

Test [17] is described as follows: Quantitative high throughput screen for delayed death inhibitors of the malarial parasite plastid, 96 hour incubation (AID 488745). Also: potency is read from the fitted curve at half-maximal effect; nearly all actives have a fitted effect of over 70% in size. An outline of the steps: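 Readout is firefly luciferase luminescence from an integrated reporter in P. falciparum; lower signal marks inhibited growth. Cultures at 2% hematocrit and 0.1% parasitemia were treated with compound across two generations (96 h, 37 C, 5% CO2).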

The nature of test [18]: Quantitative high throughput screen for delayed death inhibitors of the malarial parasite plastid, 48 hour incubation (AID 488752). Also: nearly all actives have a fitted effect of over 65% in size. Also: potency is read from the fitted curve at half-maximal effect. In a few lines:
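First, compound was pinned into RPMI 1640 medium containing 0.5% Albumax. Next, reporter-parasite-infected erythrocytes were added to 2% hematocrit and 0.1% parasitemia. After 48 h at 37 C under 5% CO2, luciferase detection reagent was added and luminescence read.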

Test [19] deals with ATP-dependent DNA helicase Q1 (Homo sapiens) (UniProt P46063). As to the kind of experiment: qHTS Validation Assay for Inhibitors of RecQ-Like Dna Helicase 1 (RECQ1) (AID 2353). Also: potency is read from the fitted curve at half-maximal effect. An outline of the steps:
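RECQ1T1 50 nM; forked duplex (20 bp + 30-nt ss tails) 200 nM, ATP 2 mM final; pH 8.0, 2 mM MgCl2, 2.5 ug/ml poly(dI-dC); 15 min compound preincubation; discontinuous kinetic read over 2 h at RT.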

Test [20] concerns the target RecQ-like DNA helicase BLM (Homo sapiens) (UniProt P54132). As to the kind of experiment: qHTS Validation Assay for Inhibitors of Bloom's syndrome helicase (BLM) (AID 2364). In a few lines:
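50 nM BLM preincubated 15 min at room temperature with compound in pH 8.0 Tris buffer containing 2.5 ug/ml poly(dI-dC); started with 200 nM TAMRA/BHQ-2 forked duplex and 2 mM ATP (final). Unwinding read as TAMRA fluorescence increase, two reads 2 h apart.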

Inconclusive results are not listed. Calls of active or inactive are those of the source. Unless noted, calls follow the shape of the dose curve; as a rule, active = well fitted curve in the direction sought with a large enough effect; inconclusive = small, poorly fitted or top-dose-only effect, or another doubt; inactive = no such curve, though single readings can be large; an effect the other way counts as inactive or inconclusive.

Chain of Beta-2 adrenergic receptor (Homo sapiens) (P07550 whole entry, looked up): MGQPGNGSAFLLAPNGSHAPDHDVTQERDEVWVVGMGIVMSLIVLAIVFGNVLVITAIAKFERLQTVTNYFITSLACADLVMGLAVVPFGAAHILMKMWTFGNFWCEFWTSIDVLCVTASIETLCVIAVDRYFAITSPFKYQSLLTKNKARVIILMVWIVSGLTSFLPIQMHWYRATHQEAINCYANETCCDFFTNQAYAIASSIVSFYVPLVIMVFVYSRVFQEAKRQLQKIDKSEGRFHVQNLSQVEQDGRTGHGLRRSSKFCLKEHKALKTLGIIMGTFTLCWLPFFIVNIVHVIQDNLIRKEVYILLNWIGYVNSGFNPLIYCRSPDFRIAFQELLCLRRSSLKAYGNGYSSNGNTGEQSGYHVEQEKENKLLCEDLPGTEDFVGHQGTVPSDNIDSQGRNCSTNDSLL
Chain of M-phase phosphoprotein 8 (Homo sapiens) (Q99549 whole entry, looked up): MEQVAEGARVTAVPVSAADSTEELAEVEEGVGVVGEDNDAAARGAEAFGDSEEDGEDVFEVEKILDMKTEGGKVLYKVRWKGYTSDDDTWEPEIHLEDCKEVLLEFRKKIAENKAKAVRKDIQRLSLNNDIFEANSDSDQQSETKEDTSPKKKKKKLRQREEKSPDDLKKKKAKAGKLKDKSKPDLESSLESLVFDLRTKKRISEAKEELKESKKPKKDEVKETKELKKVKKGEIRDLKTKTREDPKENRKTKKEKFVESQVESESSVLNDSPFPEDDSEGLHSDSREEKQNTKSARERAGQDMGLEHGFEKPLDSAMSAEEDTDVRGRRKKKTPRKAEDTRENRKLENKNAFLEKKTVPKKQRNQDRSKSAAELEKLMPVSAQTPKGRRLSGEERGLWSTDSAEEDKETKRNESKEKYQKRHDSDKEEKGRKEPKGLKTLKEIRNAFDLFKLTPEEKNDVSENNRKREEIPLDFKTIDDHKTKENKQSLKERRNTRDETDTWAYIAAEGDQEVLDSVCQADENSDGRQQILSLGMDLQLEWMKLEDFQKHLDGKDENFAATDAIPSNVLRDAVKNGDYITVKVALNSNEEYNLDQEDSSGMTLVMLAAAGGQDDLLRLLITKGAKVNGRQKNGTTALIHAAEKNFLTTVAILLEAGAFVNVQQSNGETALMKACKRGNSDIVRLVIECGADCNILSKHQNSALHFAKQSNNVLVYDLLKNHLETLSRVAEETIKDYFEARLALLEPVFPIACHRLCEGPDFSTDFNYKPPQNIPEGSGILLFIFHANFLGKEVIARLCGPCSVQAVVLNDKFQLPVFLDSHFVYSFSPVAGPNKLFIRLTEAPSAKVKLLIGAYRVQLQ
Chain of ATP-dependent 6-phosphofructokinase (Trypanosoma brucei brucei) (O15648 whole entry, looked up): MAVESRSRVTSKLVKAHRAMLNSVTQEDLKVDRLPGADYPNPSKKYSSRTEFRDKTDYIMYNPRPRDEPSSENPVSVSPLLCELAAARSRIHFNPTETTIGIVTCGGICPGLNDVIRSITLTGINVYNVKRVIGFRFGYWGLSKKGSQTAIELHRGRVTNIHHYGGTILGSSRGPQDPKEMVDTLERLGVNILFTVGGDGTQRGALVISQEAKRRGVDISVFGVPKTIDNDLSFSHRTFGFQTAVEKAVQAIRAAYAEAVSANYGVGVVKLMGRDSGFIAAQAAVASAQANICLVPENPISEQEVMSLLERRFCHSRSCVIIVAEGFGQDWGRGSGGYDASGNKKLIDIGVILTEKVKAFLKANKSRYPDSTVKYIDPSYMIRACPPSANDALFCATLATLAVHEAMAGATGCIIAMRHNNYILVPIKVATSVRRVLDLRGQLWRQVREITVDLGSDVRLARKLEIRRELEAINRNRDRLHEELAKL
Chain of DNA polymerase III PolC-type (Bacillus subtilis (strain 168)) (P13267 whole entry, looked up): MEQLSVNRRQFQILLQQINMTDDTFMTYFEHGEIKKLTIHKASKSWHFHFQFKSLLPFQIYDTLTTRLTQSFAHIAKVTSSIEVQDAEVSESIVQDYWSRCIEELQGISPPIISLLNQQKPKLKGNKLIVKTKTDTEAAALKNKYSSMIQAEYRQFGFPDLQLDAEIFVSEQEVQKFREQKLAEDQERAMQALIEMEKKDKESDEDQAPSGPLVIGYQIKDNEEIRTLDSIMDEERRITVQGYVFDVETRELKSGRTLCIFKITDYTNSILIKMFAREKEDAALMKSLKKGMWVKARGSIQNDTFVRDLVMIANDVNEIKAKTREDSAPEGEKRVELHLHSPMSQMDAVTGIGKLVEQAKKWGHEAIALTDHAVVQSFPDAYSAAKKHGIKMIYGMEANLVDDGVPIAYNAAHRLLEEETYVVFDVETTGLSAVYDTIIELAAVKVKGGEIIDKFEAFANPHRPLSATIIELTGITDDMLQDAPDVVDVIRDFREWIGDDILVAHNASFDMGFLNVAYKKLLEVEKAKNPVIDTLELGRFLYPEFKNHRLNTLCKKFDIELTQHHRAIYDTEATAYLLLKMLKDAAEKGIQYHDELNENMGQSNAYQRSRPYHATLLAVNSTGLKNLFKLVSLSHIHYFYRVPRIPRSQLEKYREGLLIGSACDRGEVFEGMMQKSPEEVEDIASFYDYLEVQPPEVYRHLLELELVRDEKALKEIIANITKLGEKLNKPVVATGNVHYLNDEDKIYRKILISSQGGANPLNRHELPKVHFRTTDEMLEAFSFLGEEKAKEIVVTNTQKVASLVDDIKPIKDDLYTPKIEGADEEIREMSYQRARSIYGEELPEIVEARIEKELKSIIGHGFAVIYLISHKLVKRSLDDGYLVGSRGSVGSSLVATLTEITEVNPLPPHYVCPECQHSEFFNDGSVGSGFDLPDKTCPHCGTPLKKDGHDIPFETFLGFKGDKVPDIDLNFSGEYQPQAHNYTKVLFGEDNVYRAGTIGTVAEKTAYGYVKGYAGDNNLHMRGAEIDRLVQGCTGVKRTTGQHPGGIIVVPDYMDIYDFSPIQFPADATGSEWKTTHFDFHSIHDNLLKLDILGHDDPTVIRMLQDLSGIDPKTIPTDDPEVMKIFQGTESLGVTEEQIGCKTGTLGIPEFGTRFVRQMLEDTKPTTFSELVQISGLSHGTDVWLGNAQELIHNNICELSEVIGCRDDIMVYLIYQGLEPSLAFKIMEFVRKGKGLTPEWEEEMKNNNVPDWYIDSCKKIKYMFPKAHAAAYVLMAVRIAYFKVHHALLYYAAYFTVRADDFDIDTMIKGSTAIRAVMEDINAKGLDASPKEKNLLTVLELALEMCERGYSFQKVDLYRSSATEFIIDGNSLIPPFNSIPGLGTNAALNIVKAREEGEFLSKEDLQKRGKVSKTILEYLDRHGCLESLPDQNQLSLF
Chain of Ubiquitin carboxyl-terminal hydrolase 2 (Homo sapiens) (O75604 whole entry, looked up): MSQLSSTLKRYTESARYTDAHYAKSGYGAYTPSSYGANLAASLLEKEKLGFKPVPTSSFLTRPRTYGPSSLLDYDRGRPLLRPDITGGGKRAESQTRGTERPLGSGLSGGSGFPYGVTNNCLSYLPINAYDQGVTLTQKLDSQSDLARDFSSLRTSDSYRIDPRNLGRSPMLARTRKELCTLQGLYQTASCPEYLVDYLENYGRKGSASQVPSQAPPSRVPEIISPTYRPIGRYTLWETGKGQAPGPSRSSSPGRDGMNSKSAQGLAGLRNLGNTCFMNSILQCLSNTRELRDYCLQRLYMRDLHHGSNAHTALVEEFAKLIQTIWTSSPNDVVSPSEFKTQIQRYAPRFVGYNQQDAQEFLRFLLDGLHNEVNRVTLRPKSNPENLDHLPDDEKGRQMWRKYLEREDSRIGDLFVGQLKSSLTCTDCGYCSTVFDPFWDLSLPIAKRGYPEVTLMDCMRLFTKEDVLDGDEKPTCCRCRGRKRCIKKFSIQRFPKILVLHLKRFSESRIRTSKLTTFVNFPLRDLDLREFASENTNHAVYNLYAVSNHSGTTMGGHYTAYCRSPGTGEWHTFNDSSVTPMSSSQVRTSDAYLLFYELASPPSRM
Chain of ATP-dependent DNA helicase Q1 (Homo sapiens) (P46063 whole entry, looked up): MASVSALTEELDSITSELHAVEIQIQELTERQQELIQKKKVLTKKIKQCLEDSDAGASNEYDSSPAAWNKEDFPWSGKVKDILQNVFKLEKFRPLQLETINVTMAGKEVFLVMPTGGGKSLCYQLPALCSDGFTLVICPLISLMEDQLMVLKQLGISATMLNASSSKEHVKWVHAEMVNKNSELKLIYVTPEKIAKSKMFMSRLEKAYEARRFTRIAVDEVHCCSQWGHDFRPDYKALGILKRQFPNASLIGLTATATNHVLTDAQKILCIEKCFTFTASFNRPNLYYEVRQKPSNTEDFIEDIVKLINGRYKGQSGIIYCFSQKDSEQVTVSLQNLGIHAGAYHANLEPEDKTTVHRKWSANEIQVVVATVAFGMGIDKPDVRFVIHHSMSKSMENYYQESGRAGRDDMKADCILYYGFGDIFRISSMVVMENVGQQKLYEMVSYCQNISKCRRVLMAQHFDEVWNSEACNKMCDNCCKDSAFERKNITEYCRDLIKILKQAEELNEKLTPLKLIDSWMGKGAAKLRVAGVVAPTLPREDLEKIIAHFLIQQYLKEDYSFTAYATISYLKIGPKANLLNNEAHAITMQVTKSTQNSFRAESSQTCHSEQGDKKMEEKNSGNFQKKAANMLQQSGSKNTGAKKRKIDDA
Chain of Thioredoxin reductase 1, cytoplasmic (Rattus norvegicus) (O89049 whole entry, looked up): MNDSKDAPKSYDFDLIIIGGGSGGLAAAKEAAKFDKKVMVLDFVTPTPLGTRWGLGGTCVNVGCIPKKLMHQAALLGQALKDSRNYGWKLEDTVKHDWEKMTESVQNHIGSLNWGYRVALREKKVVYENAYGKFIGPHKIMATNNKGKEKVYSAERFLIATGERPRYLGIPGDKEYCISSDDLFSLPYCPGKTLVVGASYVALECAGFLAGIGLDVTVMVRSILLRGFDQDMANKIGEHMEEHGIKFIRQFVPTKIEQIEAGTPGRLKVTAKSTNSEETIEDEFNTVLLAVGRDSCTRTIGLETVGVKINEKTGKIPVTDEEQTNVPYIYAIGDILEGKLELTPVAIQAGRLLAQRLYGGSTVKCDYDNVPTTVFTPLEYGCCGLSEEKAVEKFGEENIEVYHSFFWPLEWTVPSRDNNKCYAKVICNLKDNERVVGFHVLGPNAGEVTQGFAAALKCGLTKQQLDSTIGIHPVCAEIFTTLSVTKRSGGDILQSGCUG

For `C[n+]1cc2c3c(ccc2c2ccc4cc5c(cc4c21)OCO5)OCO3`, the compound was classed as inactive in test [1], in [5], in test [6] and in test [7]. The Potency entry in [2], in test [3], in test [4], in [8] and in test [9] was “inactive” throughout.

For `CN1CCN(C2=Nc3ccccc3Oc3ccc(Cl)cc32)CC1`, the compound was called inactive in test [10], in test [5], in test [12], in [6], in test [14] and in test [7]. Also, the Potency result in test [2], in test [3], in test [4], in test [11], in test [13] and in [8] was “inactive” throughout. Moreover, the Potency result in test [9] and in test [15] was “inactive” throughout.

As to `CC1=C(C)C(=O)C(CCCCC#CCCCC#CCO)=C(C)C1=O`, the result in test [10], in [5], in test [12], in [6] and in test [7] was inactive. Besides, the Potency result in test [2], in test [16] and in test [9] was “inactive” each time. The Potency in test [13] is 16.4 µM (active); in test [17], 10.4 µM (active); in [18], 8.28 µM (active); in test [15], 31.6 µM (active).

For `CN1C(=O)CC[C@H]1c1cccnc1`, the compound was classed as inactive in test [10], in test [5] and in test [12]. The Potency result in test [2], in [3], in test [4], in test [16], in [13] and in [8] was “inactive” throughout. The Potency entry in test [9] and in [15] was “inactive” throughout.

As for `NS(=O)(=O)c1cc2c(cc1Cl)NC(C1CC3C=CC1C3)NS2(=O)=O` (configuration not stated), in test [19], the Potency is 11.2 µM (active). In addition, the result in test [10], in test [5], in test [12] and in test [7] was inactive. Also, the Potency entry in [2], in test [3], in [4], in [11], in test [16] and in test [13] was “inactive” each time. Further, the Potency entry in [18], in [8], in test [9] and in test [15] was “inactive” throughout.

For the compound `CN(C)[C@@H]1C(=O)C(C(N)=O)=C(O)[C@@]2(O)C(=O)C3=C(O)c4c(O)ccc(Cl)c4[C@@H](O)[C@H]3C[C@@H]12`, the call in test [10], in test [5], in [12] and in [7] was inactive. The Potency result in test [2], in test [3], in test [4] and in test [13] was “inactive” each time. Further, the Potency in test [9] is 29.9 µM (active).

For the compound `COc1ccc2c(c1OC)C(=O)O[C@@H]2[C@H]1c2c(cc3c(c2OC)OCO3)CCN1C`, the outcome in [10], in test [5], in test [12], in [6], in test [14] and in test [7] was inactive. The Potency result in test [2], in test [3], in test [4], in test [13], in [8] and in [9] was “inactive” throughout.

With `c1cc(CN2CCCCC2)cc(OCCCNc2nc3ccccc3s2)c1`, the Potency entry in test [19], in [20], in test [2], in [16], in test [8] and in test [9] was “inactive” each time. For the same compound, in test [15], the Potency entry is “inactive”. In addition, the compound was classed as inactive in [10], in [5], in test [12] and in test [7]. Further, the Potency was 16.5 µM (active) in test [4], 2.94 µM (active) in test [17] and 8.28 µM (active) in [18].

For the compound `CC(C)(Oc1ccc(CCNC(=O)c2ccc(Cl)cc2)cc1)C(=O)O`, the outcome in [10], in test [5], in test [12], in test [6], in test [14] and in test [7] was inactive. The Potency result in test [2], in test [3], in [4], in test [13], in test [8] and in test [9] was “inactive” in each case. Moreover, the Potency entry in [15] is “inactive”.

Consider `COC(=O)C1=C(C)NC(C)=C(C(=O)OCCN(C)Cc2ccccc2)C1c1cccc([N+](=O)[O-])c1` (configuration not stated), for which the Potency entry in test [19], in [16] and in [8] was “inactive” each time. For the same compound, the results for the Potency in [3] and in test [17] were 18.5 µM (active) and 3.29 µM (active), respectively. Also, the result in test [5], in test [12] and in test [7] was inactive.
